# Laboratory results reported in PubChem BioAssay (NCATS).
# Inconclusive results are not listed. The source made the active and inactive calls. Unless noted, calls follow the shape of the dose curve; as a rule, active = well fitted curve in the direction sought with a large enough effect; inconclusive = small, poorly fitted or top-dose-only effect, or another doubt; inactive = no such curve, though single readings can be large; an effect the other way counts as inactive or inconclusive.
# Columns and labels:
# [1] = qHTS Assay for Lipid Storage Modulators (AID 1519; calls by dose curve; as to activity change, negative = inhibition: % is scaled to controls: 0 for no effect and ±100 for the full control effect); conditions: Drosophila S3 cells, BODIPY lipid droplet/cell ratio, laser cytometry, cells loaded with oleic acid
# In short: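 Cells seeded at 5,000 per well were treated with compounds over a concentration series and loaded with oleic acid (400 uM, as added). Lipid droplet fluorescence (488 nm excitation, 500-530 nm channel) was read by laser-scanning cytometry and normalized to 20 uM Triacsin C.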
# [2] = Validation of Assay for Modulators of Lamin A Splicing (AID 1459; active = well fitted curve in the direction sought with a large enough effect in the signal ratio; the % refers to the signal ratio;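 also: cells exposed to compound for two days before reading; 0% is about no effect; ratio rise marks activators and ratio drop marks inhibitors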); conditions: Lamin A splicing dual RFP/GFP fluorescence reporter; series mostly up to 9.22 µM
# In short: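 Dual-reporter HeLa S3 line (lamin A-EGFP minigene, DsRed2) treated with compounds 48 hrs, 0.5% DMSO final. Endpoint: EGFP/DsRed2 total intensity ratio from laser-scanning microplate cytometry.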
# [3] = molecular target: DNA repair nuclease/redox regulator APEX1 (Homo sapiens) (UniProt P27695); assay: qHTS Validation Assay for Inhibitors of the Human Apurinic/apyrimidinic Endonuclease 1 (APE1) (AID 1705;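 also: TAMRA fluorescence gain over two minutes as APE1 cuts a quenched THF abasic duplex; % is scaled to controls: 0 for no effect and ±100 for the full control effect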); conditions: purified APE1 endonuclease activity, fluorescence, titration; series mostly up to 57.1 µM
# In short: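 Substrate: 50 nM final fluorophore/quencher THF-abasic duplex. Enzyme preincubated with compounds 15 min, RT. Progress derived from fluorescence difference, third minus first kinetic read.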
# [4] = Counterscreen for APE1 Inhibitors: Fluorescent Dye Displacement Validation Assay (AID 1707); conditions: fluorescent dye displacement from DNA; series mostly up to 57.1 µM;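 also: plate controls were ThO with dsDNA and no compound for no effect and ThO without dsDNA for full effect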
# In short: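 Signal: ThO fluorescence (ex 480 nm/em 540 nm) on binding 50 nM dsDNA; displacement by test compound reduces it. Conditions: 250 nM dye, 50 mM Tris-HCl pH7.5, 2 mM MgCl2, 50mM NaCl, 0.01% Tween-20.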
# [5] = molecular target: Endonuclease 4 (Escherichia coli (strain K12)) (UniProt P0A6C1); assay: Counterscreen for APE1 Inhibitors: qHTS Validation Assay for Inhibitors of Endonuclease IV (AID 1708); also: % is scaled to controls: 0 for no effect and ±100 for the full control effect; conditions: E. coli endonuclease IV, DNA cleavage fluorescence; series mostly up to 57.1 µM
# In short: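 Enzyme (2 nM) + compound, 15 min RT; add 50 nM TAMRA/BHQ-2 THF-site dsDNA; kinetic read ex525/em598, 3 reads/60 s; activity = read 3 − read 1. Buffer Tris pH 7.5, 50 mM NaCl, 2 mM MgCl2, DTT, Tween-20.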
# [6] = qHTS for differential inhibitors of proliferation of Plasmodium falciparum line 7G8 (AID 1815); conditions: Plasmodium falciparum 7G8 proliferation inhibition; series mostly up to 28.7 µM;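 also: parasite growth measured after three days of incubation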; also: potency is read from the fitted curve at half-maximal effect;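 as to activity change, negative = inhibition: plate controls were vehicle wells for no effect and reference inhibitor wells for full effect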
# [7] = qHTS for differential inhibitors of proliferation of Plasmodium falciparum line GB4 (AID 1816); conditions: Potency: Plasmodium falciparum GB4 proliferation inhibition; series mostly up to 28.7 µM;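 also: parasite growth measured after 72 h incubation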; also: potency is read from the fitted curve at half-maximal effect;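 as to activity change, negative = inhibition: 0% = vehicle DMSO and -100% = reference inhibitor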
# [8] = qHTS for differential inhibitors of proliferation of Plasmodium falciparum line 3D7 (AID 1876); also: potency is read from the fitted curve at half-maximal effect; conditions: P. falciparum 3D7 proliferation inhibition; series mostly up to 28.7 µM
# [9] = qHTS for differential inhibitors of proliferation of Plasmodium falciparum line D10 (AID 1877); conditions: series mostly up to 28.7 µM;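 also: parasites grown with compound for 72 h before DNA staining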; also: potency is read from the fitted curve at half-maximal effect;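 as to activity change, negative = inhibition: plate controls were vehicle wells for no effect and reference inhibitor wells for full effect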
# [10] = qHTS for differential inhibitors of proliferation of Plasmodium falciparum line Dd2 (AID 1882); conditions: Potency: Plasmodium falciparum Dd2 proliferation inhibition; series mostly up to 28.7 µM; also: nearly all actives have a fitted effect of over 65% in size; also: potency is read from the fitted curve at half-maximal effect;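 as to activity change, negative = inhibition: plate controls were DMSO vehicle for no effect and 0.29 µM artemisinin for full effect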
# In short: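 SYBR Green DNA fluorescence (ex 485, em 535 nm) after overnight lysis quantifies parasite growth; compound exposure lasted 72 h at 37 C on infected red cells at 2.5% hematocrit, 0.3% parasitemia (final). Artemisinin 0.29 uM and vehicle wells define normalization.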
# [11] = qHTS for differential inhibitors of proliferation of Plasmodium falciparum line W2 (AID 1883); conditions: Potency: Plasmodium falciparum W2 proliferation inhibition; series mostly up to 28.7 µM;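 also: parasites grown with compound for 72 h before lysis and staining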; also: potency is read from the fitted curve at half-maximal effect;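 as to activity change, negative = inhibition: 0% = vehicle wells and -100% = control inhibitor wells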
# [12] = molecular target: Alpha-galactosidase A (Homo sapiens) (UniProt P06280); assay: Counterscreen for Glucocerebrosidase Inhibitors: qHTS Assay for Human alpha-Galactosidase at pH 4.5 (AID 992); conditions: purified enzyme, fluorogenic substrate; series mostly up to 76.9 µM; also: 0% is about no effect
# In short: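 Citrate buffer pH 4.5, Tween-20 0.005%. Enzyme 2 nM, substrate 80 uM, 20 min RT. Stop pH 10. Fluorescence Ex 365/Em 440. AC50 by Hill fit.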
# [13] = molecular target: alpha-glucosidase (Oryza sativa, rice) (UniProt Q653V4); assay: Counterscreen for Glucocerebrosidase Inhibitors: qHTS Assay for Rice alpha-Glucosidase at pH 5.0 (AID 997); conditions: rice alpha-glucosidase enzyme activity; series mostly up to 76.9 µM;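 also: 0% = full activity with enzyme and -100% = basal without enzyme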
# In short: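 Endpoint fluorogenic assay at pH 5.0: compounds (0.7 nM to 77 uM) titrated against 4 nM rice enzyme and 400 uM 4-MU-alpha-glucoside for 20 min at room temperature; NaOH/glycine stop, read ex 365/em 440 nm, Hill-fitted AC50.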
# [14] = measured here: cell count channel max response
# [15] = measured here: lipid channel max response
# DNA repair nuclease/redox regulator APEX1 (Homo sapiens), sequence (P27695 whole entry, looked up): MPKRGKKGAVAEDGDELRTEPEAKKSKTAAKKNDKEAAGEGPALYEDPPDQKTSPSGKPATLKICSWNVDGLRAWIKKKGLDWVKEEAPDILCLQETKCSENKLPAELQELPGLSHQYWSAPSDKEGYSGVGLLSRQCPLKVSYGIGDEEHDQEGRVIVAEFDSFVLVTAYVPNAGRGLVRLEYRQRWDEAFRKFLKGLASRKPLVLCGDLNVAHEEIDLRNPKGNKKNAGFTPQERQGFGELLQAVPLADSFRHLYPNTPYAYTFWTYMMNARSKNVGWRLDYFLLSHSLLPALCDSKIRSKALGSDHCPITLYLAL
# Alpha-galactosidase A (Homo sapiens), sequence (P06280 whole entry, looked up): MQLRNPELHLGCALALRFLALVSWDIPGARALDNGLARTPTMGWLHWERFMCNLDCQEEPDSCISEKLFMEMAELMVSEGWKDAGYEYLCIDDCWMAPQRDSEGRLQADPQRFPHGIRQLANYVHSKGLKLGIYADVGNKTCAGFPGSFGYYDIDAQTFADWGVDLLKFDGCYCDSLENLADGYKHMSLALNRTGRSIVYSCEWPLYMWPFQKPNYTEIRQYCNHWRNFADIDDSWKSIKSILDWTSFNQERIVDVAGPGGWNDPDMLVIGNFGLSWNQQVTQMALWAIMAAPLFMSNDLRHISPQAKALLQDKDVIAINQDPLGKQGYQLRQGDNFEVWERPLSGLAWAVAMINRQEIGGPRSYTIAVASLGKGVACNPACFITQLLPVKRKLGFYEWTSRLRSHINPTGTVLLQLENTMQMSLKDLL
smiles,measurement,setting,value
CCn1cc(C(=O)O)c(=O)c2cnc(N3CCCC3)nc21,"activity change, negative = inhibition",[1]; at 25.7 µM (top of the series),-3.05% (inactive)
same,max response,[1]; [14],-11.9%
same,max response,[1]; [15],-16.2%
Oc1c(I)cc(I)c2cccnc12,"activity change, negative = inhibition",[1]; at 57.5 µM (top of the series),-2.05% (inactive)
same,max response,[1]; [14],9.29%
same,max response,[1]; [15],10.6%
CCC(NC(C)C)C(O)c1ccc(O)c(O)c1 (stereo unspecified),outcome,[2],inactive
same,"activity change, negative = inhibition",[1]; at 57.5 µM (top of the series),1.71% (inactive)
same,max response,[1]; [14],7.27%
same,max response,[1]; [15],6.31%
same,Potency,[3],inactive
same,outcome,[4],inactive
same,outcome,[5],inactive
same,Potency,[6],11.2 µM (active)
same,Potency,[7],12.6 µM (active)
same,Potency,[8],12.6 µM (active)
same,Potency,[9],12.6 µM (active)
same,Potency,[10],7.08 µM (active)
same,Potency,[11],8.91 µM (active)
CC(O)(P(=O)(O)O)P(=O)(O)O,"activity change, negative = inhibition",[1]; at 25.7 µM (top of the series),2.54% (inactive)
same,max response,[1]; [14],-3.25%
same,max response,[1]; [15],-0.531%
C[C@H](O)C(=O)Nc1c(I)c(C(=O)NC(CO)CO)c(I)c(C(=O)NC(CO)CO)c1I,"activity change, negative = inhibition",[1]; at 25.7 µM (top of the series),-3.5% (inactive)
same,max response,[1]; [14],-8.47%
same,max response,[1]; [15],-9.62%
Cc1cccc(C)c1NC(=O)CN1CCN(CCCC(c2ccc(F)cc2)c2ccc(F)cc2)CC1,"activity change, negative = inhibition",[1]; at 25.7 µM (top of the series),-4.87% (inactive)
same,max response,[1]; [14],-22.3%
same,max response,[1]; [15],-28.7%
CC[N+](CC)(CCNC(=O)C(=O)NCC[N+](CC)(CC)Cc1ccccc1Cl)Cc1ccccc1Cl,"activity change, negative = inhibition",[1]; at 57.5 µM (top of the series),1.97% (inactive)
same,max response,[1]; [14],-14%
same,max response,[1]; [15],-12.6%
CCCCOc1ccc(C(=O)CCN2CCCCC2)cc1,"activity change, negative = inhibition",[1]; at 57.5 µM (top of the series),-7.63% (inactive)
same,max response,[1]; [14],0.252%
same,max response,[1]; [15],0.832%
CCN1CCC[C@H]1CNC(=O)c1c(OC)ccc(Br)c1OC,"activity change, negative = inhibition",[1]; at 25.7 µM (top of the series),-6.61% (inactive)
same,max response,[1]; [14],-13.5%
same,max response,[1]; [15],-15.4%
NCCCC[C@H](N[C@@H](CCc1ccccc1)C(=O)O)C(=O)N1CCC[C@H]1C(=O)O,"activity change, negative = inhibition",[1]; at 25.7 µM (top of the series),0.781% (inactive)
same,max response,[1]; [14],1.7%
same,max response,[1]; [15],0.636%
CCCCCCCCCCCCCCCCOP(=O)([O-])OCC[N+](C)(C)C,"activity change, negative = inhibition",[1]; at 57.5 µM (top of the series),6.36% (inactive)
same,max response,[1]; [14],14.5%
same,max response,[1]; [15],23.7%
CCCC(=O)Nc1ccc(OCC(O)CNC(C)C)c(C(C)=O)c1 (stereo unspecified),"activity change, negative = inhibition",[1]; at 57.5 µM (top of the series),5.02% (inactive)
same,max response,[1]; [14],16.7%
same,max response,[1]; [15],24.3%
O=C(O)c1cc2cc(Cc3cccnc3)ccc2o1,outcome,[12],inactive
same,outcome,[13],inactive
same,outcome,[2],inactive
same,"activity change, negative = inhibition",[1]; at 57.5 µM (top of the series),4.53% (inactive)
same,max response,[1]; [14],9.59%
same,max response,[1]; [15],18.2%
same,Potency,[3],inactive
same,outcome,[4],inactive
same,outcome,[5],inactive
same,Potency,[6],inactive
same,Potency,[7],inactive
same,Potency,[8],inactive
same,Potency,[9],inactive
same,Potency,[10],inactive
same,Potency,[11],inactive
COC(=O)[C@H]1[C@H]2C[C@H]3c4[nH]c5ccccc5c4CCN3C[C@H]2CC[C@@H]1O,outcome,[2],inactive
same,Potency,[3],inactive
same,outcome,[4],inactive
same,outcome,[5],inactive
same,Potency,[8],inactive
same,Potency,[9],inactive
same,Potency,[10],inactive
COc1c2occc2c(OC)c2c(=O)cc(C)oc12,"activity change, negative = inhibition",[1]; at 25.7 µM (top of the series),2.26% (inactive)
same,max response,[1]; [14],3.81%
same,max response,[1]; [15],5.65%
CC1(C)CCC(NC(=O)[C@@H](N)CCC(=O)O)CC1,outcome,[2],inactive
same,Potency,[3],inactive
same,outcome,[4],inactive
same,outcome,[5],inactive
same,Potency,[6],inactive
same,Potency,[7],inactive
same,Potency,[8],inactive
same,Potency,[9],inactive
same,Potency,[10],inactive
same,Potency,[11],inactive
CCCn1c(=O)[nH]c(=O)c2[nH]cnc21,outcome,[12],inactive
same,outcome,[13],inactive
same,outcome,[2],inactive
same,"activity change, negative = inhibition",[1]; at 57.5 µM (top of the series),-0.904% (inactive)
same,max response,[1]; [14],29.5%
same,max response,[1]; [15],25.8%
same,Potency,[3],inactive
same,outcome,[4],inactive
same,outcome,[5],inactive
same,Potency,[6],inactive
same,Potency,[7],inactive
same,Potency,[8],inactive
same,Potency,[9],inactive
same,Potency,[10],inactive
same,Potency,[11],inactive
O=C(COc1ccc(Cl)cc1)N1CCN(Cc2ccc3c(c2)OCO3)CC1,"activity change, negative = inhibition",[1]; at 25.7 µM (top of the series),1.24% (inactive)
same,max response,[1]; [14],-6.27%
same,max response,[1]; [15],-4.72%
C/C=C/c1ccc(OC)cc1,"activity change, negative = inhibition",[1]; at 57.5 µM (top of the series),9.09% (inactive)
same,max response,[1]; [14],9.56%
same,max response,[1]; [15],22.7%
Nc1cc(Cl)c(NC2=NCCN2)c(Cl)c1,outcome,[12],inactive
same,outcome,[13],inactive
same,outcome,[2],inactive
same,Potency,[3],inactive
same,outcome,[4],inactive
same,Potency,[6],inactive
same,Potency,[8],inactive
same,Potency,[9],inactive
same,Potency,[10],inactive
